# Screening data from PubChem.
# Rows were chosen to be rich in hits. Some 7.9% of all compounds tested hit in one or more screens of this group.
# KB-V1 cytotox: qHTS assay for MDR1-selective chemotherapeutics: Primary screen using the drug-selected MDR subline cells KB-V1; 400,000 compounds, 3.4% hits; KB-V1 MDR cells viability, CellTiter-Glo, 72 h; Potency, µM (series often up to 46.1 µM), usual class: cytotoxic; further: on the % scale 0 is the no-effect control and ±100 the full control effect; nearly all actives have a fitted effect of over 60% in size
#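 KB-V1 cells (P-gp-expressing MDR subline of KB-3-1) in phenol-red-free DMEM with 10% FBS were exposed to library compounds over a concentration series for 72 h at 37 degrees C. Viability read by CellTiter-Glo luminescence; concentration-effect curves fitted after normalization.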
# MCF10A rerep: A quantitative high throughput screen for small molecules that induce DNA re-replication in MCF 10a normal breast cells. MCF 10A DNA re-replication, Hoechst nuclear intensity, 48 h. Potency, µM (top dose mostly 46.1 µM), for the others: at the top dose activity, positive = re-replication, usual class: activators. 350,000 compounds, 2.9% hits. AID 624296, 2012; further: % of control where 0% means no effect; nearly all actives have a fitted effect of over 50% in size
# HT1080NT lethal: qHTS for induction of synthetic lethality in tumor cells producing 2HG: qHTS for the HT-1080-NT fibrosarcoma cell line | AID 686970, 2013 | Potency, µM (doses to about 46.1 µM), for the others: at the highest dose activity, negative = less viability, hits mostly cytotoxic | HT-1080-NT fibrosarcoma viability, CellTiter-Glo ATP luminescence, 48 h | 360,000 compounds, 1.6% hits;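 further: NT is the 2HG producing partner of a matched IDH1 knockdown line; 0% = DMSO-treated cells and -100% = media-only wells without cells; nearly all actives have a fitted effect of over 55% in size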
#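 A 48-hour cytotoxicity screen used HT-1080-NT cells plated 2 hours before compound delivery. ATP-based CellTiter-Glo luminescence measured viability, normalized to DMSO and no-cell controls.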
# KB-3-1 tox: qHTS assay for MDR1-selective chemotherapeutics: Primary screen using the parental adenocarcinoma cell KB-3-1; KB-3-1 viability, CellTiter-Glo ATP luminescence, 72 h; Potency, µM (highest dose often 46.1 µM), actives largely listed as cytotoxic; 400,000 compounds, 1.4% hits; further: on the % scale 0 is the no-effect control and ±100 the full control effect; nearly all actives have a fitted effect of over 60% in size
#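 Here the drug-naive KB-3-1 line serves as comparator for MDR sub-line selectivity; cells received compound titrations, 72 h at 37 °C, then CellTiter-Glo readout.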
# SW480 rereplic: A quantitative high throughput screen for small molecules that induce DNA re-replication in SW480 colon adenocarcinoma cells; SW480 DNA re-replication, Hoechst DNA content imaging, 48 h; Potency, µM (series often up to 46.1 µM), for the others: at the highest dose re-replication activation, actives largely listed as activators; 340,000 compounds, 1.8% hits; AID 624297, 2012; further: % of control where 0% means no effect; nearly all actives have a fitted effect of over 55% in size
#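 Image-based DNA-content assay: after two days of treatment, nuclei were labelled with the DNA dye Hoechst and imaged, and hits were compounds raising the count of nuclei showing high fluorescence intensity.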
# HT1080 IDH1KD tx: qHTS for induction of synthetic lethality in tumor cells producing 2HG: qHTS for the HT-1080-IDH1KD cell line | HT-1080 IDH1 knockdown viability, ATP luminescence, 48 h | Potency, µM (highest dose often 46.1 µM), inactives show top-dose activity, negative = toxicity, most hits filed as cytotoxic | 360,000 compounds, 2% hits | AID 686971, 2013;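 further: 0% = DMSO wells and -100% = cell-free medium wells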
#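 After a 2 h attachment period, IDH1KD HT-1080 cells took pin-transferred compound for 48 h at 37 °C; ATP-based luminescence after 10 min room-temperature reagent incubation reported viability.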
# * = called active by the depositor; i = inactive; ? = inconclusive; / = no result shown; [ ] = dose if it differs, or a comment. The call rests on the fitted dose curve; in most records, active means well fitted curve in the direction sought with a large enough effect; inconclusive means small, poorly fitted or top-dose-only effect, or another doubt; inactive means no such curve, though single readings can be large; an effect the other way counts as inactive or inconclusive. Potency means the concentration at half of the fitted maximal effect.
SMILES,KB-V1 cytotox,MCF10A rerep,HT1080NT lethal,KB-3-1 tox,SW480 rereplic,HT1080 IDH1KD tx
COc1ccc(CNC(=O)C2(C)Cc3c(-c4ccccc4)ccnc3O2)cc1OC (stereo not given),i,/,-20%,i,/,-28%
Cc1ccc(OCC(=O)NC(=S)Nc2cccc(NC(=O)c3ccccc3)c2)cc1,i,15µM*,6%,i,2%,0%
O=C(c1ccc(S(=O)(=O)c2ccc(F)cc2)c([N+](=O)[O-])c1)N1CCCCCC1,8.2µM*,?,-21%,i,?,?
N#Cc1ccc(-c2csc(NC(=O)/C=C/c3cccs3)n2)cc1,i,?,-18%,i,-90%,-17%
O=C(c1cc(-c2ccc(Cl)cc2)on1)N(Cc1cccc(F)c1)Cc1ccco1,i,/,/,i,/,/
CC(C)NC(=S)NN=C1CCC(c2ccccc2)CC1 (stereo not given),i,-12%,7%,i,21µM*,12%
CCn1c(SCc2cccc(C)c2)nnc1-c1ccccc1,15µM*,14%,5%,i,-1%,-14%
COCCNc1cnn(-c2ccccc2)c(=O)c1Cl,?,-4%,21%,i,-4%,5%
Cc1ccc(-c2csc3nnc(SCC(=O)Nc4cccc(C)n4)n23)cc1,7.3µM*,3%,-6%,i,-2%,-3%
CCOc1ccc(CCNC(=O)CN(C)S(=O)(=O)c2cccs2)cc1OCC,4.6µM*,6%,-3%,i,1%,1%
COC(=O)c1ccc(C(C(=O)NC2CCCCC2)N(CCc2ccccc2)C(=O)Cc2cccs2)cc1 (stereo not given),i,-8%,8%,i,-8%,21%
Cc1cc(C)cc(NC(=O)CSc2nnc(Cc3cccn3C)n2-c2ccc(F)cc2)c1,i,13%,-12%,i,0%,-8%
S=C(NCCc1ccccc1)N1CCN(Cc2ccc(Cl)c(Cl)c2)CC1,i,-1%,-17%,?,13%,-4%
CCc1cccc(C)c1N=Cc1c(O)c2ccccc2oc1=O,i,17%,?,i,-9%,?
CCCCNc1c(-c2ccc(OC)c(SC3CCCCC3)c2)nc2cnccn12,i,16µM*,?,i,?,?
CCN(Cc1ccccc1)C(c1cc2cc(C)ccc2[nH]c1=O)c1nnnn1CCOC (stereo not given),16µM*,1%,5%,?,3%,1%[9.24 µM]
CCN1/C(=C/c2ccc3cc(C)ccc3[n+]2CC)Sc2ccc3sccc3c21,i,6%,?,2.6µM*,26%,0.92µM*
COc1ccc(/C=C/C(=O)NCC(c2ccc(F)cc2)N2CCOCC2)cc1OC (stereo not given),i,11%,-3%,i,13%,-8%
Cc1cc(C)c(OCC(=O)Nc2nc(-c3ccccn3)cs2)c(C)c1,6.5µM*,-16%,-19%,?,21%,?
O=C(CN1CCN(S(=O)(=O)c2ccc3ccccc3c2)CC1)Nc1ccc(N2CCOCC2)cc1,i,3%,-4%,i,-3%,-10%
C=CCSc1n[nH]c(-c2ccc(OCCCC)cc2)n1,i,18%,-10%,i,-4%,-11%
Cc1nnc(NC(=O)c2sc3ccccc3c2Cl)s1,i,20%,-6%,i,-2%,-12%
C=CCNC(=S)Nc1ccc(C)c(S(=O)(=O)N2CCCCC2)c1,?,3%,0%,i,2%,1%
O=C(Nc1ccc(Cl)c([N+](=O)[O-])c1)c1ccc(NCCCN2CCOCC2)c([N+](=O)[O-])c1,4.6µM*,?,-1%,i,2.9µM*,0%
Cc1ccccc1C(=O)Nc1ccnn1C1CCN(Cc2cnn(C)c2)CC1,i,2%,-3%,i,-9%,1%
SMILES,KB-V1 cytotox,MCF10A rerep,HT1080NT lethal,KB-3-1 tox,SW480 rereplic,HT1080 IDH1KD tx
CC(=O)C1CCC2C3CC=C4N(C)C(=O)CCC4(C)C3CCC12C (stereo not given),?,10%,9%,i,0%,17%
Cc1ccc(-c2nnc3n2N=C(c2ccccc2)CS3)cc1,i,1%,5%,i,-6%,12%
CCc1ccc(OCC(=O)Nc2ccc(-c3cc4ccccc4oc3=O)c(OC)c2)cc1,?,-37%,?,?,2.3µM*,?
CCS(=O)(=O)N(CC(=O)Nc1cccc2ccccc12)c1ccc(OC)cc1,13µM*,4%,2%,i,-1%,3%
CCN(C(=O)CSc1n[nH]c(N)n1)c1cccc2ccccc12,i,5%,5%,i,3%,17%
O=C(Nc1cccc(F)c1)c1oc2ccccc2c1NC(=O)C12CC3CC(CC(C3)C1)C2,i,/,/,i,/,/
Cc1cc(C(=O)NC2CC(C)(C)Cc3c2cnn3-c2ccccc2)n(C)n1 (stereo not given),/,-2%,1%,/,3%,-13%
CN(C)CCNC(=O)C(=O)Nc1ccc2c(c1)N(S(=O)(=O)c1cccs1)CCC2,?,?,-24%,6.5µM*,18µM*,?
CCN(CC)S(=O)(=O)c1cccc(NC(=O)c2ccc(Br)cc2)c1,6.5µM*,8%,-9%,i,3%,-7%
CCOC(=O)c1scc(-c2ccc(C)cc2)c1S(=O)(=O)N1CCN(c2ccccc2F)CC1,i,/,/,i,/,/
CC(C)(O)C#Cc1ccc(C(=O)N2CCCC(CNS(=O)(=O)c3cccs3)C2)o1 (stereo not given),i,9%,18%,i,21µM*,3%
COC(=O)[C@H](CCSC)NC(=O)Cn1cc(C)c(=O)[nH]c1=O,i,-6%,1%,i,17%,0%
Cc1csc(SCC(=O)Nc2sc3c(c2C#N)CCC3)n1,i,?,-3%,?,?,-24%
O=Cc1cc(Cl)ccc1OCCN1CCC(Cc2ccccc2)CC1,i,?,21µM*,?,-1%,?
COc1ccc2oc(C(=O)Nc3ccc(S(=O)(=O)N(C)C4CCN(C)CC4)cc3)c(C)c2c1,i,15%,23µM*,?,?,18µM*
Cc1cc(Oc2ccccc2)nc(NCc2ccccc2)n1,21µM*,19%,-6%,16µM*,?,-17%
COCCNC(=O)c1ccc2c(c1)nc(C)n2-c1cccc(F)c1,21µM*,12%,-4%,i,5%,-1%
